High-throughput results: PubChem BioAssay, National Center for Advancing Translational Sciences (NCATS)
ALDH1A1 block = blocks purified human ALDH1A1 activity; Potency, µM (titrated, usually from 75.3 µM), for the others: at the top dose activity, negative = inhibition, actives largely listed as inhibitors; Purified ALDH1A1, NADH fluorescence, propionaldehyde substrate; P00352; 7.3% of 220,000 active; active = well fitted inhibition curve with a large enough effect, not every such curve was filed as active; inconclusive = small, poorly fitted or top-dose-only effect, or another doubt; inactive = no such curve, though single readings can be large or run the other way;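 also: potency is read from the fitted curve at half-maximal effect; plate controls were no enzyme wells and a reference inhibitor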
Target sequence (P00352 whole entry, looked up): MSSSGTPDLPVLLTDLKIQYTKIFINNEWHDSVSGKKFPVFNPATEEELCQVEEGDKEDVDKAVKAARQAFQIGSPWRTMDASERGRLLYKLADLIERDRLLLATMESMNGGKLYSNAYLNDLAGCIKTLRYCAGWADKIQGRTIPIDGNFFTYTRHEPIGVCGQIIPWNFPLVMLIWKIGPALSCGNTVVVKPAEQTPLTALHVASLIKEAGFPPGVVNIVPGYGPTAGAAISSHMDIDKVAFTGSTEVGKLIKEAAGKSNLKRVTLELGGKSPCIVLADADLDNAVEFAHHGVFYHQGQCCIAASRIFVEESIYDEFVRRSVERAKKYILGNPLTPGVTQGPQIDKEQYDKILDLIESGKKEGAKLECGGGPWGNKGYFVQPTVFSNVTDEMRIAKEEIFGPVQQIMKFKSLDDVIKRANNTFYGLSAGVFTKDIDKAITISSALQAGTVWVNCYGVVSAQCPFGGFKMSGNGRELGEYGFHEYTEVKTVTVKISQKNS
HPGD block = HPGD (human) dehydrogenase inhibition; P15428; purified HPGD, NADH fluorescence kinetic, PGE2 substrate; Potency, µM, inactives show at the top dose activity change, negative = inhibition, most hits filed as inhibitors; 4.3% of 150,000 active; active = well fitted inhibition curve with a large enough effect, not every such curve was filed as active; inconclusive = small, poorly fitted or top-dose-only effect, or another doubt; inactive = no such curve, though single readings can be large or run the other way; also: potency is read from the fitted curve at half-maximal effect; % is scaled to controls: 0 for no effect and ±100 for the full control effect
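NADH formation kinetics: reaction with 30 uM PGE2 and 1 mM NAD+ (final), 20 nM enzyme, Tris-HCl pH 8 with Tween 20, after 15 min compound preincubation at room temperature. Fluorescence change, last versus first of five reads.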
HTT aggregate = reduces HttQ103-GFP aggregates in PC12 cells; PC12 HttQ103-GFP aggregates, Acumen cytometry, 40 h; Potency, µM (series often up to 46.1 µM), without a hit: at the highest dose activity change, negative = inhibition, actives largely listed as inhibitors; 1.1% of 220,000 active; also: potency is read from the fitted curve at half-maximal effect; % is scaled to controls: 0 for no effect and ±100 for the full control effect; nearly all actives have a fitted effect of over 60% in size
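Ecdysone-promoter PC12 model expressing HTT exon 1 Q103 fused to GFP, induced by tebufenozide at 100 nM final. Compounds titrated; aggregates sized 1–25 µm scored on a 488 nm laser cytometer.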
IMPase Li inh = membrane-permeable IMPase blocker, potentiated with lithium; Potency, µM (highest dose often 59.4 µM), without a hit: top-dose activity, negative = IMPase inhibition, most hits filed as inhibitors; CHO-M1 cells, IP1 TR-FRET (IP-One), carbachol + lithium; 0.35% of 210,000 active; AID 1457;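 also: IP1 builds up when IMPase is blocked and the TR-FRET signal falls; potency is read from the fitted curve at half-maximal effect; plate controls were basal vehicle for no effect and high inhibitor control for full effect; nearly all actives have a fitted effect of over 50% in size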
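CHO cells stably expressing M1 receptor (2000/well) were cultured 16–30 h, then exposed to compounds with a small lithium addition for 30 min at 37C. IP1 was measured by TR-FRET competition; AC50 from Hill fits.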
IMPase cell inh = cell-permeable inhibitors of inositol monophosphatase (IMPase); P97697; CHO-M1 cells, IP1 accumulation, HTRF TR-FRET ratio; inhibition (IP1 accumulation), % at 46.1 µM; 120,000 tested, under 10 active; AID 901; active = well fitted curve in the direction sought with a large enough effect in the signal ratio, not every such curve was filed as active; inconclusive = small, poorly fitted or top-dose-only effect, or a change in a side signal; inactive = no such curve, though single readings can be large or run the other way; the % refers to the signal ratio;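 also: cells stimulated with carbachol in lithium chloride buffer; plate controls were DMSO basal wells for no effect and reference inhibitor wells for full effect; higher means more IMPase inhibition seen as more IP1 and lower FRET ratio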
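Carbachol-driven Gq signalling in CHO-M1 cells (2000/well) generates IP1. Compounds that block IMPase raise IP1 and so reduce the FRET signal from Eu-anti-IP1 and d2-IP1 after a 10 min room-temperature lysis.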
HTT cytoprotect = cytoprotection in Huntington HTT-Q103 PC12 cell model. PC12 HTT-Q103 induced, cytoprotection, ATP luminescence, 40 h. Potency, µM (series often up to 56.4 µM), without a hit: cytoprotection (ATP increase), actives largely listed as activators. 0.14% of 230,000 active; also: potency is read from the fitted curve at half-maximal effect; % of control where 0% means no effect; nearly all actives have a fitted effect of over 45% in size
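Quantitative HTS on tebufenozide-induced (100 nM) PC12 cells expressing HTTQ103 exon 1–GFP; compounds tested as a concentration series; survival measured via cellular ATP.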
* marks the source's active call; other numbers are inactive results; ? = inconclusive; / = not tested or not shown; [ ] = remark or other dose. Hits are enriched below; roughly 9.4% of the tested compounds scored in any of these assays. Unless noted, calls follow the shape of the dose curve; as a rule, active = well fitted curve in the direction sought with a large enough effect; inconclusive = small, poorly fitted or top-dose-only effect, or another doubt; inactive = no such curve, though single readings can be large; an effect the other way counts as inactive or inconclusive.

SMILES | ALDH1A1 block | HPGD block | HTT aggregate | IMPase Li inh | IMPase cell inh | HTT cytoprotect
O=C(NCc1cccnc1)/C(=C/c1ccc(-c2cccc(Cl)c2)o1)S(=O)(=O)c1ccccc1 | 13µM* | -20% | ? | 33%[38.3 µM] | 9 | -87%
CC(C)NS(=O)(=O)c1ccc(OCC(=O)NCCC2=CCCCC2)cc1 | -15% | -4% | 2% | 21%[38.3 µM] | 6 | 4%
COc1ccc(N2CCN(C3CC(=O)N(C)C3=O)CC2)cc1 (stereo not drawn) | -7% | 2% | -1% | 21%[38.3 µM] | 13 | -12%[10 µM]
O=C(NC1=NCCS1)c1cc(-c2ccc(F)cc2)nc2ccccc12 | 0% | -6% | -30% | -4% | -1 | 3%[1.9 µM]
O=C1[C@@H]2C(c3cccnc3)=NO[C@@H]2C(=O)N1c1ccc2ccccc2c1 | 1.6µM* | / | 0%[9.22 µM] | / | / | 8%[10 µM]
O=C(CNC1CCCCCC1)c1cccs1 | 6µM* | ? | -6% | 12% | / | -4%[10 µM]
S=c1[nH]nc(CCSCc2ccccc2)n1-c1ccccc1 | 35µM* | / | 21% | 11% | / | -27%
CC(=O)OCC1C2CC[C@H]3C(OCc4ccc(F)cc4C(F)(F)F)OC[C@]4(C)[C@H]3C2=C(CN4C(=O)OC(C)(C)C)[C@H](C)C1COC(C)=O (stereo partly drawn) | -8% | -1% | / | -4% | / | -37%
c1ccc(CNc2ncncc2-c2ccc3c(c2)OCO3)cc1 | ? | / | / | 5% | / | -96%
CN1C(=O)NC(c2ccc(O)cc2)C(C(=O)c2cccs2)C1(O)C(F)(F)F (stereo not drawn) | 7.9µM* | -5% | -1% | 5%[38.3 µM] | 10 | -10%
CCCC(Oc1ccc(Br)cc1)c1nc2c3cc(OC)c(OC)cc3nc(=S)n2[nH]1 (stereo not drawn) | 5% | / | ? | 8% | / | ?
CC(C)(C)Nc1nc(N2CCCC2)nc(N2CCCC2)n1 | 0.5µM* | -6% | 9% | -4%[38.3 µM] | 3 | -44%
O=C(NNC(=S)NC1CCCCC1)c1ccc2c(c1)OCO2 | -11% | -13% | ? | 0% | -4 | 12%[10 µM]
O=c1c2c3c(sc2nc2n1CCCCC2)CCCC3 | 35µM* | ? | 1% | -2%[38.3 µM] | 8 | -15%
COc1ccccc1-c1ccc2ncnc(N3CCNCC3)c2c1 | ? | / | / | 29% | / | 5%
O=C(O)CCNc1ccccc1C(=O)O | ? | ? | / | -8% | / | -7%[10 µM]
CCN(CC)c1ccc(C2NCC(c3ccc([N+](=O)[O-])cc3)O2)cc1 (stereo not drawn) | 0.28µM* | -11% | 11% | -6% | 5 | -6%[10 µM]
Cn1nc(C(C)(C)C)cc1C(=O)Nc1nc2c(s1)C(=O)CC(C)(C)C2 | 14µM* | -11% | 2% | -21%[38.3 µM] | ? | -15%[10 µM]
COc1ccc(S(=O)(=O)NCC2CCCN(C(=O)c3cccs3)C2)cc1 (stereo not drawn) | 1.1µM* | / | ? | 5% | / | 24%[10 µM]
CN(C)Cc1cc(C(C)(C)C)cc(CNC2CCCCC2)c1O | 1%[13.5 µM] | -9% | / | 29% | / | -3%[10 µM]
O=C(c1ccccc1)c1nc2ccccc2[nH]c1=O | 3% | 25µM* | ? | -16%[38.3 µM] | 2 | -26%
O=C(CSc1nnc(-c2cc3ccccc3cc2O)n1Cc1ccco1)N1CCc2ccccc2C1 | 35µM* | -21% | ? | -2%[38.3 µM] | 3 | -51%
COc1nc(-c2ccccc2)cc(-c2ccc3c(c2)OCO3)c1C#N | ? | / | -4%[9.22 µM] | / | / | -47%[10 µM]
COc1ccc(-c2noc(CSc3nnc(Cc4ccccc4)n3-c3ccc(Cl)cc3)n2)cc1 | ? | -7% | ? | 12%[38.3 µM] | 14 | -88%
CCCCCCCCCCCC[n+]1ccc2ccccc2c1 | / | / | 7.1µM* | / | / | -97%
CC(C)(C)OC(=O)N[C@@H](Cc1ccccc1)c1nnc(S(=O)(=O)Cc2cccc(F)c2)o1 | ? | 4µM* | ? | 2%[38.3 µM] | 14 | 7%[0.074 µM]
